Active and inactive are the calls of the source. Unless noted, no stated cut-off is given here; in the data, active means inhibition above about 80%; inactive means the rest.
How the values were obtained:
[1] = growth inhibition, single agent or in combination, cell-based, chromothripsis tumors, cisplatin or BGB combos (AID 1671449); details: LFS_MB_P medulloblastoma cells;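 further: cells exposed for 96 hours; 0% = vehicle DMSO and 100% = killing by high DMSO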
[2] = growth inhibition, single agent and combos, cell-based, chromothripsis tumors, cisplatin or BGB combos (AID 1671450); details: HDN33 neuroblastoma cells, stronger effect = higher value;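 further: cells exposed to compound for four days; 0% = vehicle DMSO and 100% = cell killing by high DMSO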
[3] = growth inhibition, single agents and combos, ICB984, cell-based, cisplatin or BGB combos, synergistic combos for chromothripsis tumors (AID 1671451; call rule not given here;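 further: cells exposed for 96 hours before readout; 0% = vehicle DMSO and 100% = killing by high DMSO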); details: ICB984 medulloblastoma cells, drug combinations, stronger effect = higher value
[4] = growth inhibition, single agents and combos, LFS_MB_1R, cell-based, cisplatin or BGB combos, synergistic combos for chromothripsis tumors (AID 1671452); details: LFS_MB_1R medulloblastoma cells, stronger effect = higher value;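 further: cells exposed for 96 hours before readout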
[5] = growth inhibition, single agents and combos, HTB85, cell-based, BGB or cisplatin IC20 combos, synergistic combos for chromothripsis tumors (AID 1671453); details: HTB85 osteosarcoma cells, drug combinations, stronger effect = higher value;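 further: cells exposed for 96 hours before readout; 0% = vehicle DMSO and 100% = high DMSO killing control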
[6] = growth inhibition, single agents and combos, CRL2098, cell-based, BGB or cisplatin IC20 combos, synergistic combos for chromothripsis tumors (AID 1671454); details: CRL2098 osteosarcoma cells, drug combinations, stronger effect = higher value;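 further: cells exposed for 96 h before readout; 0% = vehicle DMSO and 100% = killing by high DMSO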
[7] = growth inhibition, single agents and combos, HD-MB03, cell-based, BGB or cisplatin IC20 combos, synergistic combos for chromothripsis tumors (AID 1671455; in the data active means inhibition above about 83%;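 further: 0% = vehicle DMSO and 100% = high DMSO as cytotoxic control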); details: HD-MB03 medulloblastoma cells, stronger effect = higher value
[8] = growth inhibition, single agents and combos, UWB1.289, cell-based, BGB or cisplatin combos, synergistic combos for chromothripsis tumors (AID 1671456); details: UWB1.289 ovarian carcinoma cells, stronger effect = higher value;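 further: cells exposed to compound for four days; 0% = vehicle DMSO and 100% = killing by high DMSO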
[9] = growth inhibition, single agents and combos, LFS_MB_2R, cell-based, cisplatin combos, synergistic combos for chromothripsis tumors (AID 1671457); details: LFS_MB_2R medulloblastoma cells, stronger effect = higher value;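 further: cells exposed to compound for four days before readout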
[10] = growth inhibition, MDA-MB-436, cell-based, BGB or cisplatin combos, synergistic combos for chromothripsis tumors (AID 1671458; call rule not given here;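 further: cells exposed for 96 hours; 0% = vehicle DMSO and 100% = killing by high DMSO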); details: MDA-MB-436 breast carcinoma growth inhibition, drug combinations, stronger effect = higher value
[11] = UWB1.289_BRCA1 ovarian cancer growth, cell-based, BGB or cisplatin combinations (AID 1671459); details: UWB1.289 BRCA1 ovarian carcinoma, drug combinations, stronger effect = higher value
[12] = drug combination toxicity in non-malignant astrocytes – cell-based, BGB or cisplatin IC20 combos, cytotoxicity control for chromothriptic childhood tumor combination screen (AID 1671460); details: Human astrocytes, viability inhibition, drug combinations, at 0.5 µM, stronger effect = higher value;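 further: cells exposed to compounds for 96 hours before viability readout; 0% = vehicle and 100% = killing control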
[13] = BT084 cell growth, single and combined drugs, ICGC_MB145, cisplatin and BGB IC40 combos (AID 1671461); details: BT084 medulloblastoma cells, drug combinations, stronger effect = higher value;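 further: cells exposed to drugs for 96 hours; 0% = vehicle DMSO and 100% = high DMSO full killing control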
[14] = RCMB18 cell growth, single agent and combined, cisplatin and BGB IC40 combos (AID 1671462); details: RCMB18 medulloblastoma cells, stronger effect = higher value;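 further: cells exposed to compound for four days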
[15] = CRL1545 cell growth, single agent and combined, cisplatin and BGB IC20 combos (AID 1671464); details: CRL1545 osteosarcoma cells, stronger effect = higher value;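 further: cells exposed to compound for 96 hours before readout; 0% = vehicle DMSO and 100% = high DMSO killing control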
[16] = at 0.5 µM, stronger effect = higher value
[17] = measured here: combination with BGB IC20, at 0.005 µM
[18] = measured here: combination with BGB IC40, at 0.005 µM
[19] = measured here: combination with BGB IC40, at 0.05 µM
[20] = measured here: combination with cisplatin, at 0.5 µM, stronger effect = higher value
[21] = measured here: combination with cisplatin, at 5 µM, stronger effect = higher value
[22] = measured here: with BGB IC20 combination, at 0.5 µM
[23] = measured here: with cisplatin IC20 combination, at 0.5 µM
[24] = measured here: 5 uM single agent, at 5 µM
[25] = measured here: combination with cisplatin, at 0.5 µM
[26] = measured here: combination with cisplatin, at 5 µM
[27] = measured here: with BGB IC20, at 0.5 µM
[28] = measured here: with BGB IC20, at 5 µM
[29] = measured here: with cisplatin IC20, at 0.5 µM
[30] = measured here: with cisplatin IC20, at 5 µM
[31] = measured here: combination with BGB at IC20, at 0.5 µM
[32] = measured here: combination with cisplatin at IC20, at 0.5 µM
[33] = measured here: combo with BGB at IC20, at 0.5 µM
[34] = measured here: combo with cisplatin at IC20, at 0.5 µM
[35] = measured here: inhibition with BGB combination, at 0.05 µM
[36] = measured here: inhibition with cisplatin combination, at 0.05 µM
[37] = measured here: BGB combination, at 0.5 µM
[38] = measured here: BGB combination, at 5 µM
[39] = measured here: cisplatin combination, at 0.5 µM
[40] = measured here: cisplatin combination, at 5 µM
[41] = BGB combination, concentration series, at 5 µM
[42] = cisplatin combination, concentration series, at 5 µM
[43] = measured here: combo with BGB IC20
[44] = measured here: combo with cisplatin IC20
[45] = cisplatin combination, at 0.5 µM
[46] = measured here: BGB IC40 combination 0.05 uM, at 0.05 µM
[47] = measured here: BGB IC40 combination, at 0.05 µM

CC(C)c1ccc(-c2cc(=O)c3ccccc3o2)cc1
inhibition [1, 16]: -1.02% (inactive) | inhibition [1, 17]: -13.4% | inhibition [1, 18]: -27.4% | inhibition [1, 19]: 8.34% | inhibition [1, 20]: 64.5% | inhibition [1, 21]: 60.2% | inhibition ([2]; BGB combo, at 5 µM): 30.8% | inhibition ([2]; at 0.5 µM): -12.3% (inactive) | inhibition ([2]; cisplatin combo, at 5 µM): 30.4% | inhibition [2, 22]: -6.46% | inhibition [2, 23]: -22.2% | inhibition ([2]; single agent, at 5 µM): 42.1% | inhibition ([3]; BGB IC20 combo, at 0.005 µM): 5.4% | inhibition ([3]; BGB IC40 combo, at 0.005 µM): -31.5% | inhibition ([3]; BGB IC40 combo, at 0.05 µM): 14.8% | inhibition ([3]; at 0.5 µM): -18.8% (inactive) | inhibition ([3]; cisplatin combo, at 0.05 µM): 11.4% | inhibition ([3]; cisplatin combo, at 0.5 µM): -24.5% | inhibition ([3]; cisplatin combo, at 5 µM): -45% | inhibition [3, 24]: -10.3% | inhibition ([4]; at 0.5 µM): -36.4% (inactive) | inhibition [4, 19]: -28.3% | inhibition [4, 25]: -81.6% | inhibition [4, 26]: 18.3% | inhibition ([5]; at 0.5 µM): -40.2% (inactive) | inhibition [5, 27]: -39.8% | inhibition [5, 28]: 1.8% | inhibition [5, 29]: -59.9% | inhibition [5, 30]: 17.5% | inhibition ([5]; single agent, at 5 µM): 16.9% | inhibition ([6]; at 0.5 µM): -58.5% (inactive) | inhibition [6, 31]: -35.3% | inhibition [6, 32]: -37.3% | inhibition ([7]; at 0.5 µM): -10% (inactive) | inhibition [7, 33]: -14% | inhibition [7, 34]: -4.48% | inhibition ([8]; at 0.5 µM): -15.3% (inactive) | inhibition [8, 35]: -31.9% | inhibition [8, 36]: -16.9% | inhibition ([9]; at 0.5 µM): -14.3% (inactive) | inhibition [9, 25]: -16.1% | inhibition [9, 26]: 41.6% | inhibition ([10]; at 0.5 µM): -11.1% (inactive) | inhibition [10, 37]: -14.1% | inhibition [10, 38]: 27.2% | inhibition [10, 39]: -11.6% | inhibition [10, 40]: 22.8% | inhibition [11, 41]: 43.9% | inhibition ([11]; at 0.5 µM): -16.7% (inactive) | inhibition [11, 42]: 32.9% | inhibition [12]: -3.03% (inactive) | inhibition [12, 43]: 2.13% | inhibition [12, 44]: -6.48% | inhibition ([13]; at 0.5 µM): -10.1% (inactive) | inhibition [13, 45]: -5.92% | inhibition ([13]; cisplatin combination, at 5 µM): 41.9% | inhibition [13, 46]: -23.7% | inhibition ([13]; single agent, at 5 µM): 42.7% | inhibition ([14]; at 0.5 µM): -14% (inactive) | inhibition ([14]; cisplatin combo, at 5 µM): 35.3% | inhibition [14, 47]: -32.1% | inhibition [14, 25]: -17.3% | inhibition ([14]; single agent, at 5 µM): 35% | inhibition ([15]; at 0.5 µM): -29.6% (inactive) | inhibition [15, 22]: -34% | inhibition [15, 23]: -27.5% | inhibition ([15]; single agent, at 0.05 µM): -43.4% | inhibition ([15]; single agent, at 5 µM): 26.5%

NC(=O)c1cccc2cn(-c3ccc(C4CCCNC4)cc3)nc12 (stereo unspecified)
inhibition [1, 16]: -22.2% (inactive) | inhibition [1, 17]: 9.92% | inhibition [1, 18]: -8.03% | inhibition [1, 19]: -6.95% | inhibition [1, 20]: -37.4% | inhibition [1, 21]: -29.2% | inhibition ([2]; BGB combo, at 5 µM): -13.1% | inhibition ([2]; at 0.5 µM): -12.8% (inactive) | inhibition ([2]; cisplatin combo, at 5 µM): 28.2% | inhibition [2, 22]: -14.6% | inhibition [2, 23]: -19.6% | inhibition ([2]; single agent, at 5 µM): 44.3% | inhibition ([3]; BGB IC20 combo, at 0.005 µM): -10.7% | inhibition ([3]; BGB IC40 combo, at 0.005 µM): -50.8% | inhibition ([3]; BGB IC40 combo, at 0.05 µM): -43.2% | inhibition ([3]; at 0.5 µM): -25.3% (inactive) | inhibition ([3]; cisplatin combo, at 0.05 µM): -48.9% | inhibition ([3]; cisplatin combo, at 0.5 µM): -42.4% | inhibition ([3]; cisplatin combo, at 5 µM): -33% | inhibition [3, 24]: -12.1% | inhibition ([4]; at 0.5 µM): -17.8% (inactive) | inhibition [4, 19]: -23.5% | inhibition [4, 25]: -55.4% | inhibition [4, 26]: -54.7% | inhibition ([5]; at 0.5 µM): -22% (inactive) | inhibition [5, 27]: -26.2% | inhibition [5, 28]: -8.36% | inhibition [5, 29]: -25.1% | inhibition [5, 30]: 8.74% | inhibition ([5]; single agent, at 5 µM): 31.7% | inhibition ([6]; at 0.5 µM): -34.1% (inactive) | inhibition [6, 31]: -52.1% | inhibition [6, 32]: -0.058% | inhibition ([7]; at 0.5 µM): -5.6% (inactive) | inhibition [7, 33]: -17.4% | inhibition [7, 34]: 6.18% | inhibition ([8]; at 0.5 µM): -3.23% (inactive) | inhibition [8, 35]: 2.85% | inhibition [8, 36]: -19.1% | inhibition ([9]; at 0.5 µM): -4.32% (inactive) | inhibition [9, 25]: -10.3% | inhibition [9, 26]: -4.18% | inhibition ([10]; at 0.5 µM): 13.9% (inactive) | inhibition [10, 37]: -2.85% | inhibition [10, 38]: -6.33% | inhibition [10, 39]: 15.6% | inhibition [10, 40]: 32.2% | inhibition [11, 41]: -5.8% | inhibition ([11]; at 0.5 µM): 0.96% (inactive) | inhibition [11, 42]: 23.7% | inhibition [12]: -10.9% (inactive) | inhibition [12, 43]: -10.9% | inhibition [12, 44]: -15.8% | inhibition ([13]; at 0.5 µM): -8.13% (inactive) | inhibition [13, 45]: -15.8% | inhibition ([13]; cisplatin combination, at 5 µM): -1.06% | inhibition [13, 46]: 4.73% | inhibition ([13]; single agent, at 5 µM): -30.1% | inhibition ([14]; at 0.5 µM): -4.94% (inactive) | inhibition ([14]; cisplatin combo, at 5 µM): -39.1% | inhibition [14, 47]: -13.7% | inhibition [14, 25]: -10.1% | inhibition ([14]; single agent, at 5 µM): -43.2% | inhibition ([15]; at 0.5 µM): -29.8% (inactive) | inhibition [15, 22]: -55.3% | inhibition [15, 23]: -17% | inhibition ([15]; single agent, at 0.05 µM): -35.4% | inhibition ([15]; single agent, at 5 µM): 30.1%

— PubChem BioAssay
